The supplement of paper PMC12282887
± gives the standard deviation of the averaged measurements.

How the values were obtained:
Test in all cases: promoter activity interaction Z-score (Lux/OD deviation from empty-vector control); higher = stronger promoter induction by the compound
[1] = tested on: E. coli BW25113 acrABp lux reporter
In short: (§1)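 Every compound was given at four 1:2 dilutions, in biological duplicates, to E. coli BW25113 carrying low-copy luxCDABE promoter reporters in wild-type or single-gene deletion backgrounds. Growth in 40 µl LB Lennox in 384-well plates at 37°C was followed by OD600 and luminescence readings every 30 min for 12 h, integrated over 0–8 h for wild type and 1–9 h for deletion strains, with wells below 10% of the median growth value excluded. Scores are Z-transformed residuals of growth-normalised luminescence fitted against a control.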

[2] = tested on: E. coli BW25113 micFp lux reporter
In short: as §1

[3] = tested on: E. coli BW25113 ompFp lux reporter
In short: as §1

[4] = tested on: E. coli BW25113 robp lux reporter
In short: as §1

[5] = tested on: E. coli BW25113 soxSp lux reporter
In short: as §1

[6] = tested on: E. coli BW25113 tolCp lux reporter
In short: as §1

[7] = 11.4 µg/ml, genetic background: wild type
[8] = 11.4 µg/ml, genetic background: ΔmarA
[9] = 11.4 µg/ml, genetic background: Δrob
[10] = 11.4 µg/ml, genetic background: ΔsoxS
[11] = 22.8 µg/ml, genetic background: wild type
[12] = 22.8 µg/ml, genetic background: ΔmarA
[13] = 22.8 µg/ml, genetic background: Δrob
[14] = 22.8 µg/ml, genetic background: ΔsoxS
[15] = 45.5 µg/ml, genetic background: wild type
[16] = 45.5 µg/ml, genetic background: ΔmarA
[17] = 45.5 µg/ml, genetic background: Δrob
[18] = 45.5 µg/ml, genetic background: ΔsoxS
[19] = 91.1 µg/ml, genetic background: wild type
[20] = 91.1 µg/ml, genetic background: ΔmarA
[21] = 91.1 µg/ml, genetic background: Δrob
[22] = 91.1 µg/ml, genetic background: ΔsoxS

## Cn1c(=O)[nH]c2[nH]c(=O)[nH]c2c1=O [1-Methyluric acid]
[1]; [7]
  promoter activity interaction Z-score: -0.104 ± 0.078
[1]; [8]
  promoter activity interaction Z-score: 0.564 ± 0.66
[1]; [9]
  promoter activity interaction Z-score: -0.212 ± 0.12
[1]; [10]
  promoter activity interaction Z-score: 0.297 ± 0.53
[1]; [11]
  promoter activity interaction Z-score: 0.00584 ± 0.0026
[1]; [12]
  promoter activity interaction Z-score: 0.938 ± 0.94
[1]; [13]
  promoter activity interaction Z-score: -0.286 ± 0.35
[1]; [14]
  promoter activity interaction Z-score: 0.0572 ± 0.41
[1]; [15]
  promoter activity interaction Z-score: -0.247 ± 0.3
[1]; [16]
  promoter activity interaction Z-score: -0.354 ± 0.38
[1]; [17]
  promoter activity interaction Z-score: -0.533 ± 0.26
[1]; [18]
  promoter activity interaction Z-score: 0.207 ± 0.88
[1]; [19]
  promoter activity interaction Z-score: -0.104 ± 0.14
[1]; [20]
  promoter activity interaction Z-score: 0.464 ± 0.1
[1]; [21]
  promoter activity interaction Z-score: -0.246 ± 0.046
[1]; [22]
  promoter activity interaction Z-score: 0.186 ± 0.74
[2]; [7]
  promoter activity interaction Z-score: -0.0236 ± 0.39
[2]; [8]
  promoter activity interaction Z-score: 0.118 ± 0.021
[2]; [9]
  promoter activity interaction Z-score: 0.0501 ± 0.18
[2]; [10]
  promoter activity interaction Z-score: 0.153 ± 0.11
[2]; [11]
  promoter activity interaction Z-score: 0.0921 ± 0.34
[2]; [12]
  promoter activity interaction Z-score: 0.0777 ± 0.13
[2]; [13]
  promoter activity interaction Z-score: 0.162 ± 0.1
[2]; [14]
  promoter activity interaction Z-score: -0.0599 ± 0.019
[2]; [15]
  promoter activity interaction Z-score: -0.0797 ± 0.0059
[2]; [16]
  promoter activity interaction Z-score: 0.0715 ± 0.14
[2]; [17]
  promoter activity interaction Z-score: -0.119 ± 0.051
[2]; [18]
  promoter activity interaction Z-score: 0.323 ± 0.18
[2]; [19]
  promoter activity interaction Z-score: -0.191 ± 0.057
[2]; [20]
  promoter activity interaction Z-score: 0.0296 ± 0.15
[2]; [21]
  promoter activity interaction Z-score: -0.0667 ± 0.089
[2]; [22]
  promoter activity interaction Z-score: 0.409 ± 0.52
[3]; [7]
  promoter activity interaction Z-score: 0.326 ± 0.31
[3]; [8]
  promoter activity interaction Z-score: 0.693 ± 0.12
[3]; [9]
  promoter activity interaction Z-score: 0.46 ± 0.48
[3]; [10]
  promoter activity interaction Z-score: 0.431 ± 0.45
[3]; [11]
  promoter activity interaction Z-score: 0.321 ± 0.41
[3]; [12]
  promoter activity interaction Z-score: 0.558 ± 0.49
[3]; [13]
  promoter activity interaction Z-score: 0.739 ± 0.54
[3]; [14]
  promoter activity interaction Z-score: 0.326 ± 0.25
[3]; [15]
  promoter activity interaction Z-score: -0.32 ± 0.069
[3]; [16]
  promoter activity interaction Z-score: 0.0147 ± 0.41
[3]; [17]
  promoter activity interaction Z-score: -1.23 ± 0.62
[3]; [18]
  promoter activity interaction Z-score: -0.438 ± 0.48
[3]; [19]
  promoter activity interaction Z-score: 0.135 ± 0.01
[3]; [20]
  promoter activity interaction Z-score: 0.619 ± 0.048
[3]; [21]
  promoter activity interaction Z-score: -0.101 ± 0.29
[3]; [22]
  promoter activity interaction Z-score: 0.374 ± 1.1
[4]; [7]
  promoter activity interaction Z-score: -0.269 ± 0.61
[4]; [8]
  promoter activity interaction Z-score: 0.351 ± 0.24
[4]; [9]
  promoter activity interaction Z-score: 0.112 ± 0.039
[4]; [10]
  promoter activity interaction Z-score: 0.0211 ± 0.46
[4]; [11]
  promoter activity interaction Z-score: 0.161 ± 0.081
[4]; [12]
  promoter activity interaction Z-score: 0.493 ± 0.4
[4]; [13]
  promoter activity interaction Z-score: 0.0711 ± 0.33
[4]; [14]
  promoter activity interaction Z-score: -0.912 ± 0.1
[4]; [15]
  promoter activity interaction Z-score: -0.286 ± 0.13
[4]; [16]
  promoter activity interaction Z-score: -0.426 ± 0.29
[4]; [17]
  promoter activity interaction Z-score: -1.18 ± 0.44
[4]; [18]
  promoter activity interaction Z-score: -0.966 ± 0.2
[4]; [19]
  promoter activity interaction Z-score: 0.057 ± 0.46
[4]; [20]
  promoter activity interaction Z-score: 0.0892 ± 0.25
[4]; [21]
  promoter activity interaction Z-score: -0.403 ± 0.09
[4]; [22]
  promoter activity interaction Z-score: -0.691 ± 0.56
[5]; [7]
  promoter activity interaction Z-score: 0.261 ± 0.1
[5]; [8]
  promoter activity interaction Z-score: 0.522 ± 0.037
[5]; [9]
  promoter activity interaction Z-score: 0.347 ± 0.19
[5]; [10]
  promoter activity interaction Z-score: 0.264 ± 0.44
[5]; [11]
  promoter activity interaction Z-score: 0.256 ± 0.0038
[5]; [12]
  promoter activity interaction Z-score: 0.598 ± 0.099
[5]; [13]
  promoter activity interaction Z-score: 0.475 ± 0.19
[5]; [14]
  promoter activity interaction Z-score: 0.221 ± 0.36
[5]; [15]
  promoter activity interaction Z-score: 0.22 ± 0.037
[5]; [16]
  promoter activity interaction Z-score: 0.334 ± 0.14
[5]; [17]
  promoter activity interaction Z-score: 0.132 ± 0.069
[5]; [18]
  promoter activity interaction Z-score: -0.0814 ± 0.51
[5]; [19]
  promoter activity interaction Z-score: 0.104 ± 0.3
[5]; [20]
  promoter activity interaction Z-score: 0.366 ± 0.082
[5]; [21]
  promoter activity interaction Z-score: 0.122 ± 0.097
[5]; [22]
  promoter activity interaction Z-score: 0.0852 ± 0.84
[6]; [7]
  promoter activity interaction Z-score: -0.101 ± 0.82
[6]; [8]
  promoter activity interaction Z-score: 0.236 ± 0.64
[6]; [9]
  promoter activity interaction Z-score: 0.123 ± 0.14
[6]; [10]
  promoter activity interaction Z-score: 0.273 ± 0.67
[6]; [11]
  promoter activity interaction Z-score: 0.46 ± 0.55
[6]; [12]
  promoter activity interaction Z-score: 0.0925 ± 0.54
[6]; [13]
  promoter activity interaction Z-score: 1.34 ± 1.4
[6]; [14]
  promoter activity interaction Z-score: -0.689 ± 1
[6]; [15]
  promoter activity interaction Z-score: 0.324 ± 0.25
[6]; [16]
  promoter activity interaction Z-score: 0.169 ± 0.61
[6]; [17]
  promoter activity interaction Z-score: -0.992 ± 0.65
[6]; [18]
  promoter activity interaction Z-score: 0.413 ± 0.89
[6]; [19]
  promoter activity interaction Z-score: 0.769 ± 0.93
[6]; [20]
  promoter activity interaction Z-score: 0.232 ± 0.41
[6]; [21]
  promoter activity interaction Z-score: 0.664 ± 0.066
[6]; [22]
  promoter activity interaction Z-score: 0.553 ± 0.38
